The source of these data is PubChem BioAssay.

Active and inactive are the calls of the source.

Test [1] has as its system Plasmodium falciparum Sir2 (PF13_0152, Sir2A). Briefly: Plasmodium falciparum Sir2A binding compounds – biochemical, small-molecule microarray, 635 nm fluorescence, primary screen (AID 1098).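 Note: score merges spot fluorescence intensity with its signal-to-noise ratio.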 As to conditions: fluorescence 635 nm, higher = more signal.
Test [2] in a line: probe aDKK1 binding to arrayed compounds – biochemical, biotinylated probe, 635/667 nm fluorescence, primary screen (AID 1099).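 Note: score merges 667nm spot fluorescence with signal to noise across triplicate slides; reference of the scale not given here.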 The following applies: small-molecule microarray, higher = more signal.
Test [3] is described as follows: probe aCHRDL2 binding to arrayed compounds – biochemical, biotinylated probe, 635/667 nm fluorescence, primary screen (AID 1100). The following applies: small-molecule microarray, higher = more signal.
Test [4] can be described thus: change in splice reporter luminescence, either direction, cell-based, HEK293, spliceosome inhibition project, primary screen (AID 1101).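 Note: HEK293 cells carrying a splicing-competent luciferase reporter gene; test concentration not given here.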 The following applies: HEK293 splicing luciferase reporter, 24 h, higher = more signal, called active from +8 up or from −8 down. A general note: Reporter assays use an easily measured gene product as a stand-in for the process of interest.

The target of test [5] is Fibroblast growth factor 10 (Homo sapiens) (UniProt O15520). Briefly: compounds binding fibroblast growth factor 10 – biochemical, small-molecule microarray, 635 nm fluorescence, primary screen (AID 1102). As to conditions: FGF10 binding, fluorescence 635 nm, higher = more signal.
Sequence of Fibroblast growth factor 10 (Homo sapiens) (O15520 whole entry, looked up): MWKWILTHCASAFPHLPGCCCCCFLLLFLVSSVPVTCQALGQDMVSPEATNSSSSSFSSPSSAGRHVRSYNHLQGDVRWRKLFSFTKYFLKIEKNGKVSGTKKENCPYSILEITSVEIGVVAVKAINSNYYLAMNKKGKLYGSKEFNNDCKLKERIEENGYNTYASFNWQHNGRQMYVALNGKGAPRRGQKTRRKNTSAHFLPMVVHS
Test [6] has as its system glycogen synthase kinase-3 (GSK3A per assay name; protocol says GSK3B). Briefly: compounds binding glycogen synthase kinase-3 – biochemical, small-molecule microarray, 635 nm fluorescence, GSK3A, primary screen (AID 1103). Note: the record names both GSK3A and GSK3B. The following applies: fluorescence 635 nm, higher = more signal.
In test [7] the target is Epidermal growth factor receptor (Homo sapiens) (UniProt P00533). Briefly: compounds binding epidermal growth factor receptor – biochemical, small-molecule microarray, 635 nm fluorescence, primary screen (AID 1104).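 Note: score merges 667 nm emission intensity with spot signal to noise over triplicate slides.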 As to conditions: EGFR binding, higher = more signal.
Sequence of Epidermal growth factor receptor (Homo sapiens) (P00533 whole entry, looked up): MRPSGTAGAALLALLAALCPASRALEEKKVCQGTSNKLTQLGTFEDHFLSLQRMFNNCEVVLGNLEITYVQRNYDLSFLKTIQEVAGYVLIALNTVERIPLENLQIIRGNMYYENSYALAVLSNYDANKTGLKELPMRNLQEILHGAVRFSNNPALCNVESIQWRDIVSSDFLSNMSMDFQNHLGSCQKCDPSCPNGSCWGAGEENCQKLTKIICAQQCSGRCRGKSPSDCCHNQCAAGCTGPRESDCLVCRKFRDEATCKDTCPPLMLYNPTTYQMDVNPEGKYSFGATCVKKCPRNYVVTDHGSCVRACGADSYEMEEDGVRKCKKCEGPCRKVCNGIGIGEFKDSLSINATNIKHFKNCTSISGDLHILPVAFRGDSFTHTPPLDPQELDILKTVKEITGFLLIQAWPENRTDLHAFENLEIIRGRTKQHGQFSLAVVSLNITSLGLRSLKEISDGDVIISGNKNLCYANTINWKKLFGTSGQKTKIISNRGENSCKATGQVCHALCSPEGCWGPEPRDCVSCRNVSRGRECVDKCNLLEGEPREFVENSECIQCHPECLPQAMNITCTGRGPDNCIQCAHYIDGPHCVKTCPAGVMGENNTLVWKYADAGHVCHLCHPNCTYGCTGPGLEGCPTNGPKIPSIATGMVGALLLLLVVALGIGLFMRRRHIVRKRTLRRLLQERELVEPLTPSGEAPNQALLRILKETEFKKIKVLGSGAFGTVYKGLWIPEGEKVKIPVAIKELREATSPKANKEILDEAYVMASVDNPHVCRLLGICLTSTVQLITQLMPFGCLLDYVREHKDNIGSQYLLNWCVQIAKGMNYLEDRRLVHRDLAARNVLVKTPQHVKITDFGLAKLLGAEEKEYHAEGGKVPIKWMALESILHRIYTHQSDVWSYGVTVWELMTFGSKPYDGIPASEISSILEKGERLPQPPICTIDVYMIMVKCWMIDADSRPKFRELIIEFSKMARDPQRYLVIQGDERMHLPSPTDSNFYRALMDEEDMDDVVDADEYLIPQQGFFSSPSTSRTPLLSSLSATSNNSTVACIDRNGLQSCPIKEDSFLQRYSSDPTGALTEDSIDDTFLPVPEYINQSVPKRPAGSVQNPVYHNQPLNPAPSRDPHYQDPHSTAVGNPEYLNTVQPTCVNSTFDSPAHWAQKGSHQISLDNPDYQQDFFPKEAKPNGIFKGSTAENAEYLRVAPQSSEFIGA
Test [8] concerns the target Follistatin-related protein 3 (Homo sapiens) (UniProt O95633). Put plainly: compounds binding follistatin-related protein 3 – biochemical, small-molecule microarray, 635 nm fluorescence, primary screen (AID 1105).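 Note: score merges emission near 667 nm and signal to noise per printed spot across three slides.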 As to conditions: FSTL3 binding, higher = more signal.
Test [9] addresses Dickkopf-related protein 1 (Homo sapiens) (UniProt O94907). Briefly: small molecules binding DKK1 protein – biochemical, small-molecule microarray, 635 nm fluorescence scan, primary screen (AID 1106).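 Note: score merges emission near 667 nm with signal to noise over three replicate slides.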 The following applies: higher = more signal.
The test system of test [10] is Inhibin beta A chain (activin A). Briefly: small molecules binding activin A – biochemical, small-molecule microarray, 635 nm fluorescence scan, primary screen (AID 1107).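 Note: mouse activin A protein probed at 4.33 µg/mL on printed slides; score merges bound-protein fluorescence near 667 nm with spot signal-to-noise.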 As to conditions: INHBA, higher = more signal.

Sequence of Follistatin-related protein 3 (Homo sapiens) (O95633 whole entry, looked up): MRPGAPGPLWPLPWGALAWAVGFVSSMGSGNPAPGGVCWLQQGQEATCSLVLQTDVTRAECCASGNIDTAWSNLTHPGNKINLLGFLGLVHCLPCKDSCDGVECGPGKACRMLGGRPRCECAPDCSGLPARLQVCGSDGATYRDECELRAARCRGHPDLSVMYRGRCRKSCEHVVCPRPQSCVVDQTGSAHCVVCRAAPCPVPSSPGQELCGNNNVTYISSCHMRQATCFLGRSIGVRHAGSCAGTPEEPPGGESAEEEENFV
Sequence of Dickkopf-related protein 1 (Homo sapiens) (O94907 whole entry, looked up): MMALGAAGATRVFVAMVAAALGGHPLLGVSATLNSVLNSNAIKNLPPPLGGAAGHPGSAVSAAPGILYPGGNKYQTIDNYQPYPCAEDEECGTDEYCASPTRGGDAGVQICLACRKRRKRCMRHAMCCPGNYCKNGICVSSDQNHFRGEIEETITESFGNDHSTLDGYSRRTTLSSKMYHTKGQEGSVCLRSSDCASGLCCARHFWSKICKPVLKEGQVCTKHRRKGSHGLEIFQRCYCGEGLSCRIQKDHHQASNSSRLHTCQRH

Consider `CCOC(=O)CCN1C(=O)[C@H]2[C@H]3[C@H](O)[C@H](O)CC(=NOCC=C(C)CCC=C(C)C)[C@@H]3CC[C@H]2C1=O`, for which the composite z-score in test [1] is 0.255; in test [2], 0.333; in test [3], -0.202; in [5] it was 1.15; in [6], 0.659; in test [7], 1.17. Besides, the composite z-score in test [8] was 0.825; in [9] it was 0.606; in test [10], -0.259. Also, the z-score in test [4] was 0.0459 (inactive).

For the molecule `C[C@]12CCC3c4ccc(OCC5CO5)cc4CCC3C1CC[C@@H]2O` (stereo not given in full), the composite z-score was 0.728 in test [1]; 0.527 in [2]; 0.596 in test [3]; 0.457 in test [5]; -0.309 in [6]; 0.182 in test [7]. For the same molecule, the figures for the composite z-score in test [8], in test [9] and in [10] were 0.239, 0.0294 and 0.944, respectively. Besides, the z-score in test [4] is 0.147 (inactive).

Consider `CC(CCC(=O)OC[C@H]1O[C@H](C#Cc2ccccc2)C=C[C@@H]1Oc1ccc(C)cc1)=NO[C@@H](C)c1cc(-c2c(C)cc(C)cc2C)no1`, for which the composite z-score in test [1] was 0.199; in [2] it was -0.293; in test [3] it was -0.0256; in [5] it was -1.43; in [6], -1.48; in test [7], -0.983. Moreover, the composite z-score was -1.27 in [8], -0.465 in test [9] and 0.486 in test [10]. Moreover, the z-score in [4] was 0.0536 (inactive).

As for `CC(=O)OC[C@H]1O[C@H](CC=NOC[C@@H](O)[C@H]2O[C@@H]3OC(C)(C)O[C@@H]3[C@H]2O)C=C[C@@H]1OC(C)=O`, the composite z-score in test [1] was 0.8; in test [2], -0.0771; in test [3] it was -0.351; in test [5], 0.771; in [6], 0.529; in [7] it was 0.317. Also, the composite z-score in test [8] is 0.451; in test [9], 0.375; in test [10], -0.115. Moreover, in [4], the z-score was -0.136 (inactive).

Turning to `CCOC(=O)[C@H](Cc1ccccc1)NC(=O)CCC1CC(OC(=O)NCc2cccc3ccccc23)CC2(CCCC(COC(=O)NCCc3ccc(Cl)cc3)O2)O1` (stereo not given in full), the composite z-score is 0.519 in [1]; -0.217 in [2]; -0.603 in test [3]; 0.718 in test [5]; 0.24 in [6]; 0.104 in test [7]. Also, the composite z-score came out at 0.588 in test [8], 0.621 in [9] and 0.145 in test [10]. For the same molecule, in test [4], the z-score was -0.84 (inactive).

`CCOC(=O)CCN1C(=O)[C@H]2[C@H]3[C@H](O)[C@H](O)CC(=NNC(=O)OCc4ccccc4)[C@H]3CC[C@H]2C1=O`: the composite z-score in test [1] was 0.108; in test [2] it was -0.467; in test [3] it was -1.17; in test [5], -0.193; in [6], -0.296; in [7], 0.345. In addition, the composite z-score was 0.373 in test [8], 0.766 in [9] and 1.62 in [10]. In addition, the z-score in test [4] was 0.325 (inactive).

As for `C[C@@H]1CC[C@H]2C(=O)OC(Cc3ccccc3)CN2[C@H]1c1ccc(Br)cc1` (stereo not given in full), the composite z-score in [1] was 0.413; in test [2], -0.193; in [3], -0.312; in [5], 0.524; in test [6], 0.255; in [7] it was 0.0012. Further, the composite z-score was 0.141 in test [8], -0.0094 in test [9] and 0.445 in test [10]. For the same molecule, the z-score in test [4] is 0.264 (inactive).

Consider `CC(C)C(=O)N[C@H]1CCCN1C(=O)C=Cc1ccccc1`, for which the composite z-score in [1] was 0.0571; in test [2], -0.0477; in test [3], -0.43; in test [5], 1.07; in test [6] it was 0.823; in test [7], 0.43. Also, the composite z-score in test [8] came out at 0.722; in test [9] it was 0.634; in test [10], 0.0551. Besides, the z-score in [4] is 0.539 (inactive).

Take `CC#CCOCCC=C1c2ccccc2[C@@H](OC)[C@@H]1C`: the composite z-score in test [1] was 0.183; in test [2] it was -0.168; in test [3] it was -0.42; in [5], 0.593; in test [6] it was -0.406; in [7], 0.0594. Moreover, the composite z-score in test [8] was 0.449; in test [9], 0.487; in test [10], -2.36. The z-score in [4] was 0.478 (inactive).

Take `CCOC(=O)[C@H](CC(C)C)NC(=O)CCC1CC(OC(=O)NCc2ccc3c(c2)OCO3)CC2(CCCC(COC(=O)NCc3ccccc3)O2)O1` (stereo not given in full): the composite z-score is 0.58 in test [1]; -0.197 in test [2]; -0.495 in test [3]; 0.713 in test [5]; 0.486 in test [6]; 0.316 in test [7]. For the same molecule, the composite z-score in [8] is 0.675; in test [9] it was 0.425; in test [10], -0.0973. Besides, the z-score in [4] was -0.403 (inactive).

Regarding `CC(CCN1CCCc2nc(C)c(C)cc21)=NOC[C@@H](O)COCc1ccco1`, the composite z-score in [1] is 1.22; in [2], 1.57; in test [3] it was -0.216; in test [5], 1.56; in test [6] it was 1.22; in test [7], 1.76. Further, the composite z-score in [8] was 1.6; in test [9] it was 2.25; in [10] it was 1.96. Besides, the z-score in test [4] was 0.58 (inactive).

For `CCOC(=O)CCN1C(=O)[C@H]2[C@H]3[C@H](O)[C@H](O)CC(=NNC(=O)OCC)[C@H]3CC[C@H]2C1=O`, the composite z-score is 0.533 in test [1]; -0.55 in test [2]; -0.799 in test [3]; 0.0385 in test [5]; -0.542 in test [6]; 0.459 in [7]. For the same molecule, the composite z-score is 0.567 in test [8], 0.913 in test [9] and 1.26 in [10]. Further, the z-score in test [4] is -0.24 (inactive).

For the molecule `O=C1C=C[C@@H](O)[C@@H]2[C@@H]3C(=O)N(Cc4ccccc4)C(=O)[C@@H]3CC[C@@H]12`, the composite z-score in test [1] is 0.295; in test [2], -0.262; in test [3], -0.684; in [5], 0.659; in test [6], 0.653; in test [7] it was 0.552. The composite z-score in [8] stood at 0.353; in [9], 0.232; in test [10], 0.181. In addition, in [4], the z-score is -0.71 (inactive).
